Reference: PubChem BioAssay (NCI)
This is part of a sample that, as a whole, favours compounds with a hit. Of some 83,000 tested, about 20% had one in any assay.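 Method: cells in 96-well plates; compound added at one concentration; 48 h incubation; percent growth measured; values under 10 scored active.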 Unmarked numbers belong to inactive results. Activity calls are given as the source filed them.

Columns and labels:
Experiment in all cases: NCI-60 one-dose screen, 48 h (100 = growth as untreated, 0 = no growth, -100 = all killed)
Details in all cases: 10 µM unless noted
HCT-15 colon = tested on: HCT-15 colon
HT29 colon = tested on: HT29 colon
SNB-75 CNS = tested on: SNB-75 CNS
SNB-19 CNS = tested on: SNB-19 CNS
U251 CNS = tested on: U251 CNS
PC-3 prostate = tested on: PC-3 prostate
SK-MEL-5 melanoma = tested on: SK-MEL-5 melanoma
UACC-62 melanoma = tested on: UACC-62 melanoma
LOX IMVI melanoma = tested on: LOX IMVI melanoma
SK-MEL-28 melanoma = tested on: SK-MEL-28 melanoma
SK-MEL-2 melanoma = tested on: SK-MEL-2 melanoma
SN12C renal = tested on: SN12C renal
UO-31 renal = tested on: UO-31 renal
TK-10 renal = tested on: TK-10 renal
ACHN renal = tested on: ACHN renal
CAKI-1 renal = tested on: CAKI-1 renal
A498 renal = tested on: A498 renal
CCRF-CEM leukemia = tested on: CCRF-CEM leukemia
MOLT-4 leukemia = tested on: MOLT-4 leukemia

Compound | growth (HCT-15 colon) | growth (HT29 colon) | growth (SNB-75 CNS) | growth (SNB-19 CNS) | growth (U251 CNS) | growth (PC-3 prostate) | growth (SK-MEL-5 melanoma) | growth (UACC-62 melanoma) | growth (LOX IMVI melanoma) | growth (SK-MEL-28 melanoma) | growth (SK-MEL-2 melanoma) | growth (SN12C renal) | growth (UO-31 renal) | growth (TK-10 renal) | growth (ACHN renal) | growth (CAKI-1 renal) | growth (A498 renal) | growth (CCRF-CEM leukemia) | growth (MOLT-4 leukemia)
C/C(=C\c1csc(C)n1)[C@@H]1C[C@@H]2O[C@]2(C)CCC[C@H](C)[C@H](O)[C@@H](C)C(=O)C(C)(C)[C@@H](O)CC(=O)N1 | -93.4% (active) | -10.4% (active) | -19.4% (active) | -41.4% (active) | -100% (active) | -63.9% (active) | -89.9% (active) | -93.7% (active) | -100% (active) | -43.3% (active) | -46.7% (active) | -81.1% (active) | -85.7% (active) | -68% (active) | -100% (active) | -88.4% (active) | -28.7% (active) | -80.7% (active) | -27.5% (active)
COc1cc2nc(Cl)nc(NCCO)c2cc1OC | 99% | 110% | 86.1% | 104% | 96.5% | 93.4% | 102% | 108% | 97.7% | 112% | 125% | 104% | 94.8% | 103% | 98.3% | 111% | 79.7% | 98.8% | –
O=C(O)c1ccc(-n2c(=O)c3ccccc3c3ccccc3c2=O)cc1 | 104% | 98.5% | 92.9% | 104% | 102% | 98.9% | 104% | 105% | 103% | 113% | 93% | 107% | 74.8% | 97.9% | 103% | 101% | 118% | 104% | 92.8%
COc1cc2nc(N3CCC[C@@H](NC4=CC(=O)c5ccccc5C4=O)C3)nc(N)c2cc1OC | -67.2% (active) | -59.8% (active) | -92.3% (active) | -49.7% (active) | -89.3% (active) | 23% | 94% | 87.8% | -65.3% (active) | 109% | 109% | 95.9% | 46% | -49.3% (active) | 72% | 64.9% | 107% | -20.9% (active) | -37.1% (active)
Cc1cc(Nc2nc(-c3ccncc3)nc3ccccc23)n[nH]1 | 44.2% | 61.3% | -23.4% (active) | 95% | 115% | 61% | 89.1% | 55.3% | 62.7% | 69.1% | 57.6% | 61.6% | 33.4% | 62% | 40.2% | -6.19% (active) | 4.45% (active) | 67.6% | 60.5%
COc1ccc(Cl)cc1NC(N)=S | 103% | 98.7% | 86.6% | 111% | 97.7% | 93% | 104% | 102% | 96.7% | 108% | 107% | 105% | 97% | 89.5% | 110% | 97.3% | 95.9% | 105% | 99.7%
CCC1CCc2nc3sc(C(=O)Nc4ccccc4C)c(N)c3cc2C1 (stereo unspecified) | 26.3% | 7.01% (active) | 25.9% | 54.1% | 42% | 26.8% | 26.6% | 33.2% | 35% | 49.5% | 21.9% | 58% | 37.6% | 59.6% | 47.4% | 29.4% | 33.2% | 18.7% | 39.7%
COc1cc(CCn2nnc3c(NCCCCO)ncnc32)cc(OC)c1 | 102% | 112% | 84.4% | 106% | 99.5% | 88.3% | 99.1% | 104% | 102% | 109% | 124% | 102% | 86.4% | 119% | 106% | 92.7% | 89% | 95% | 112%
COc1ccc(/C=C2\CCCC3=C2NC(C)=NC3c2ccc(OC)c(OC)c2)cc1OC (stereo unspecified) | -61.7% (active) | -2.36% (active) | 35.2% | 60.4% | 18.3% | 32% | 6.23% (active) | 10.9% | -72.7% (active) | 23% | 5.93% (active) | 5.95% (active) | 34.3% | 12.2% | 9.82% (active) | 5.12% (active) | 5.88% (active) | -20% (active) | -23.2% (active)
O=C(Nc1cccc(C(F)(F)F)c1)Nc1ccc(OCc2nnc(-c3ccccc3)o2)c(F)c1 | 26.7% | 43.2% | 19.2% | 46.6% | 29.5% | 5.14% (active) | 56.2% | 41.4% | 46.8% | 62.5% | 67.8% | 52.8% | 26.9% | 60.2% | 6.63% (active) | 36.9% | 43.5% | 8.15% (active) | 17%
COc1ccc(C2CC(c3cccs3)=NN2c2ccc(S(=O)(=O)NC(=O)Nc3ccc(C)cc3)cc2)cc1 (stereo unspecified) | 99.3% | 128% | 93.7% | 108% | 94.1% | 86.3% | 61.4% | 38.1% | 99.7% | 47.8% | 60.9% | 111% | 85.7% | 96.8% | 96.6% | 95.8% | 109% | 87.9% | –
O=S(=O)(c1ccccc1)n1ccc(-c2ccc3c(c2)CCO3)n1 | 92.8% | 92.8% | 76.2% | 83.4% | 73.6% | 84.2% | 70.2% | 73.1% | 85.2% | 86.2% | 86.5% | 67.9% | 51% | 76.2% | 78.4% | 75.3% | 71.2% | 76.7% | 85.6%
O=C(Nc1ccccc1)OCC1OCOC(COC(=O)Nc2ccccc2)C1OC(=O)Nc1ccccc1 (stereo unspecified) | 51.7% | 43.1% | 32% | 73.2% | 74.9% | 64.2% | 67.8% | 73.1% | 29.7% | 39.2% | 109% | 77.3% | 85.6% | 83.3% | 48.4% | 91.7% | 69% | 29.5% | 73.8%
O=c1c2cccc3c(Nc4ccc(F)cc4)ccc(c32)c2nc3ccccc3n12 | 71.1% | 92.6% | 70.8% | 77.6% | 92% | 77.2% | 70.4% | 67.8% | 83.6% | 103% | 103% | 87.8% | 49.2% | 75.3% | 87.9% | 79.9% | 66.2% | 94.1% | 89.9%
O=C(c1c[nH]c2ccccc12)C(Sc1nc2ccccc2c(=O)[nH]1)c1ccccc1 (stereo unspecified) | 104% | 71.3% | 90.6% | 102% | 101% | 94.1% | 99.8% | 102% | 95.3% | 117% | 72.2% | 98.5% | 81.8% | 97.6% | 97.9% | 108% | 106% | 99.8% | 99.8%
CCOP(=O)(CCN1CCN(CCCCCOc2cc3c(cc2OC)C(=O)N2CCC[C@H]2C=N3)CC1)OCC | 104% | 80.4% | 65.5% | 91.5% | 30.1% | 76.2% | 83.9% | 94.6% | 22% | 120% | 33.6% | 79% | 28.3% | 148% | 99.9% | 57.3% | 89.2% | 11% | 19.9%
O=C(N/N=C/c1c(Cl)cccc1Cl)c1ccccc1Nc1ccnc(C(F)(F)F)c1 | 64.8% | 90.9% | 62.8% | 68.3% | 67.7% | 51% | 41.2% | 55.6% | 62.3% | 84.2% | 69.6% | 75.7% | 84.1% | 95.4% | 78.8% | 77.6% | 73.6% | 81.6% | 63.4%
